Target: Shiga toxin 2 (Escherichia coli O157:H7) (UniProt P09385+P09386)
Assay: E. coli 0.157:H7 Shiga Toxin SOP - stx2 screening assay
Assay type: functional
Design: scale not given: direction of the effect not stated beside the values
Conditions: 30 µM

Row | Structure (SMILES) | Percent Effect [%]
1 | NC(=O)C1CCN(C(=O)c2cccc(OCc3cscn3)c2)CC1 | -35.2
2 | O=C(N1CCCO1)[C@@]12CCO[C@@H]1CCN(C1CCCCC1)C2 | -31.5
3 | CC(C)(C)NC(=O)CNC(=O)CCc1ccccc1Br | -3.39
4 | Cc1cc(-c2cnc(NC3CC3)nc2-c2ccc(C)o2)on1 | 0.454
5 | O=C(COc1coc(CN2CCCCC2)cc1=O)Nc1ccc(Cl)cc1 | -36.2
6 | CC(=O)N1CCC2(CCCN(C(=O)c3ccccc3)C2)C1 (stereo unspecified) | -1.81
7 | COc1ccc(CN2CCN(C(C)=O)CC3(CC(=O)N(C)C3)C2)cc1 (stereo unspecified) | -5.8
8 | Cc1cc(CN2CCN(C(=O)c3sccc3C(C)C)CC2)no1 | 7.17
9 | Cc1cc(C)n(C2CN(CC(O)c3ccc(F)cc3)C2)n1 (stereo unspecified) | 6.15
10 | O=C1CC(c2ccncc2)c2c(c(C(=O)O)cn2-c2ccc(F)cc2)N1 (stereo unspecified) | -17.3
11 | Cn1cnc2c(N3CCCC3)nc(C3CCNCC3)cc21 | -31.9
12 | CCN1CCOC(CNCc2ccccn2)C1 (stereo unspecified) | 12.2
13 | Cn1cc(CN2CCn3cc(CNC(=O)c4cccn4C)nc3C2)cn1 | -19.5
14 | O=C(Nc1cc(F)ccc1OCC1CCCO1)c1ccc(O)nc1 (stereo unspecified) | 33.8
15 | Cc1nc(CN2CCCC(N(C)CCc3cccs3)C2)no1 (stereo unspecified) | 25.8
16 | CC(Cn1cccn1)NC(=O)N1CCN(Cc2cccs2)CC1 (stereo unspecified) | -23.7
17 | CCOCC1CN(C)Cc2cnn(CC3CCCC3)c21 (stereo unspecified) | -8.48
18 | CCCc1cc(CNC(=O)C2CCOc3ccccc3C2)on1 (stereo unspecified) | 17.5
19 | CN(CCCNC(=O)N1CCCC1c1ccsc1)c1ccccn1 (stereo unspecified) | -79.8
20 | Cc1ccccc1CN1CCN(CC(=O)Nc2cccnc2)CC1 | 17
21 | CC(C)OCCCN1CCCC(c2nc3ccccc3n2C(C)C)C1 (stereo unspecified) | -18.5
